Shown are actives, neighbours in structure and some others; about 9.2% of the full set was active somewhere.
SMN2 splice up = increases expression of the SMN2 splice variant; Potency, µM (doses to about 46.1 µM), without a hit: top-dose activity change, positive = activation, hits mostly activators; 210,000 tested, 2.8% active; HEK293 SMN2-luciferase splicing reporter, luminescence, 30-36 h; note: % of control where 0% means no effect; nearly all actives have a fitted effect of over 55% in size
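HEK293 cells carry an SMN2 minigene-luciferase reporter in which exon 7 inclusion puts luciferase in frame. Cells were seeded at 2000 cells/well, attached for 10-12 hours, then exposed to compounds for 30-36 hours at 37C before ONE-Glo luminescence.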
NPC1 prom act = activates the NPC1 promoter; Huh7 NPC1 promoter luciferase reporter, 24 h; Potency, µM (top dose mostly 9.22 µM), for the others: top-dose activation, hits mostly activators; 320,000 tested, 2.4% active; note: % of control where 0% means no effect; nearly all actives have a fitted effect of over 60% in size
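NPC1 promoter–luciferase Huh7 cells; 24 h compound; luminescence.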
FLuc counter = inhibits or activates purified firefly luciferase, miR-21 counter-screen; Potency, µM (series often up to 57.5 µM), for inactives: at the highest dose activity change, negative = inhibition, hits mostly inhibitors; 360,000 tested, 6.9% active; purified FLuc, Km substrates, luminescence inhibition; P08659; AID 588342;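 note: plate controls were vehicle for no effect and reference inhibitor for full effect; nearly all actives have a fitted effect of over 55% in size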
Target sequence (P08659 whole entry, looked up): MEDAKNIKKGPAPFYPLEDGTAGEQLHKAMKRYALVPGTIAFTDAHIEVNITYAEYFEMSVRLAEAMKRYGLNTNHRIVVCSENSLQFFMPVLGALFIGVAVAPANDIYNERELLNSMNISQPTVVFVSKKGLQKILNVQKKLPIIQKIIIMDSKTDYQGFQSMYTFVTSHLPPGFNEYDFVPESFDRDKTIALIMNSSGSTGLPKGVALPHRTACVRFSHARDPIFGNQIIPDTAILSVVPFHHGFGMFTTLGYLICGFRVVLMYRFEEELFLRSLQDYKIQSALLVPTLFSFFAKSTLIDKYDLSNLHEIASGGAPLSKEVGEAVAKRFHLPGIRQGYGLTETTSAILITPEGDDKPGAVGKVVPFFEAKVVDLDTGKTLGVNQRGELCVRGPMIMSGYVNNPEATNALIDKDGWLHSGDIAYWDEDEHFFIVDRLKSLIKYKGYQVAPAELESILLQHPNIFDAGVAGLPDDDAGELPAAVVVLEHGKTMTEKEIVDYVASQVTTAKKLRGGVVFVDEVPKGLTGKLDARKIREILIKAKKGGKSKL
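Purified P. pyralis luciferase (10nM final) with 10uM D-luciferin and 10uM ATP (Km levels) in 50mM Tris acetate pH 7.5, 10mM Mg acetate, 0.01% Tween-20, 0.05% BSA; qHTS 6-point titration, ~60 µM downward; luminescence read.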
ELG1 genotox = inducers of genotoxicity in HEK293T ELG1-luciferase cells; Potency, µM (highest dose often 46 µM), inactives show at the top dose activity change, positive = activation, actives largely listed as activators; HEK293T ELG1-luciferase reporter, luminescence, 16 h; 330,000 tested, 1.3% active; AID 504466; note: % of control where 0% means no effect; nearly all actives have a fitted effect of over 60% in size
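Luminescence read-out: rising ELG1-luciferase signal, reflecting elevated ELG1 protein under genetic stress, flags genotoxic compounds. Cells were treated for 16 hr at 37 °C before ONE-Glo detection.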
ELG1 DNA repair = inhibitors of ELG1-dependent DNA repair in HEK293T cells | HEK293T ELG1-luciferase reporter, luminescence, 16 h; DNA damage induced by 5-fluorouridine | AID 504467 | Potency, µM (titrated, usually from 46.1 µM), for inactives: top-dose activity change, negative = inhibition, actives largely listed as inhibitors | 330,000 tested, 2.3% active; note: % is set by controls: 0 for no effect and ±100 for the full control effect; nearly all actives have a fitted effect of over 55% in size
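Overnight (16 hr) co-exposure of 2,000 cells/well to 5-fluorouridine and compound at 37 °C preceded detection. Luciferase was quantified via ONE-Glo luminescence; loss of signal denotes inhibition.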
Rab9 promoter act = activates the Rab9 promoter | Huh7 Rab9 promoter-luciferase reporter, luminescence, 24 h | Potency, µM (doses to about 9.22 µM), for inactives: top-dose activation, negative = inhibition, most hits filed as activators | 320,000 tested, 2.8% active | AID 485297; note: % of control where 0% means no effect; nearly all actives have a fitted effect of over 60% in size
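Stable Rab9-luc Huh7, 1500 cells/well, 2 h settle; cmpd in DMSO, 24 h, 37 °C/5% CO2; luciferase reagent 10 min RT; luminescence.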
An asterisk follows results filed as active; ? = inconclusive; . = no result given; [ ] = remark or other dose. Calls come from the whole dose curve; as a rule, active = well fitted curve in the direction sought with a large enough effect; inconclusive = small, poorly fitted or top-dose-only effect, or another doubt; inactive = no such curve, though single readings can be large; an effect the other way counts as inactive or inconclusive. Potency is the fitted concentration of half-maximal effect.

SMILES	SMN2 splice up	NPC1 prom act	FLuc counter	ELG1 genotox	ELG1 DNA repair	Rab9 promoter act
Cn1cccc1C(=O)NC1CCCCCC1	.	?	17µM*	?	?	2.2µM*
Cc1ccc(N2CN=C(c3ccccc3)NC2=S)cc1	27%	?	9.5µM*	15µM*	?	?
Cc1ccc(-c2nc3ccc(C(=O)O)cc3nc2-c2ccc(C)cc2)cc1	-10%	0%	1%	0%	?	-4%
COc1cc(-c2nc3ccc(Cl)cn3c2Nc2ccc3c(c2)OCO3)ccc1O	-19%	.	?	.	.	.
Cc1ccc(-c2nnc(SCC(=O)N3CCCC3)o2)cc1	14µM*	?	24µM*	?	?	?
Cc1cccc(NNC(=O)C(=O)NNc2cccc(C)c2)c1	.	2%	1%	6%	6.5µM*	-1%
O=C(O)CCCC(=O)Nc1ccc2c(c1)oc1ccccc12	.	1%	15µM*	-2%	2%	2%
O=C(NCCC1=CCCCC1)NC12CC3CC(CC(C3)C1)C2	-12%	0.63µM*	3.4µM*	?	?	0.89µM*
O=C(CSc1nc(-c2ccccc2)no1)N1CCN(c2ccccc2F)CC1	.	.	-17%	.	.	.
CCOC(=O)c1c(C)[nH]c(C(=O)CSc2nc3ccccc3o2)c1C	0.32µM*	-5%	9%	5%	13%	-2%
COc1ccc(C2CC(=O)c3cc(-c4nc(-c5ccc(Cl)cc5)c(C)s4)c(=O)[nH]c3C2)cc1 (stereo not drawn)	-15%	.	-3%	.	.	.
COc1ccc2c(c1)CC(C(=O)Nc1c(C)cc(C)cc1C)CO2 (stereo not drawn)	.	.	3%	.	.	.
Cc1ccc(OCC(=O)c2ccc3c(c2)CCCC3)cc1C	22%	0.56µM*	9.5µM*	?	?	1.1µM*
Cc1cc(C(=O)OCC(=O)N2CC(C)OC(C)C2)c2ccccc2n1 (stereo not drawn)	.	-4%	6%	-1%	11%	1%
COc1ccc(OC)c(Nc2ncnc3c2cnn3-c2ccc(C)cc2)c1	.	.	-15%	.	.	.
COc1ccc(-c2csc(-c3cc4ccccc4oc3=N)n2)cc1	5%	1%	5.4µM*	0%	21%	0%
Cc1nc2ccccc2nc1SCC(=O)N1CCC(C)CC1	-27%	-6%	-10%	-1%	-12%	6%
COc1ccc(C(CC(=O)Nc2ccc(C(C)=O)cc2)N2Cc3ccccc3C2=O)cc1 (stereo not drawn)	.	.	-17%	.	.	.
O=C(CN1CCCC1)N/N=C/c1ccc(-c2cccc(Cl)c2)o1	-4%	1%	12µM*	-2%	1%	-2%
CC(=O)Nc1ccc(S(=O)(=O)N2CCCC(C(=O)N3CCN(c4ccccc4)CC3)C2)cc1 (stereo not drawn)	.	-1%	10%	-14%	21µM*	-5%
COc1ccc(C(=O)n2cc(C(=O)c3cc(C)ccc3O)cn2)cc1	?	-4%	5%	-7%	?	-10%
S=C(NCCc1ccccc1)Nc1ccc(Cl)cc1	10µM*	24%	17µM*	12%	?	23%
COc1ccc(OC)c(-c2csc(NC(=O)Cc3ccc(F)cc3)n2)c1	.	-6%	17µM*	-13%	-20%	-2%
O=C(Nc1ccccc1)NC1CCCCC1	?	21%	?	23%	?	?
Cc1cc(C(=O)COc2ncnc3sccc23)c(C)n1C1CC1	7%	?	-13%	?	?	?
SMILES	SMN2 splice up	NPC1 prom act	FLuc counter	ELG1 genotox	ELG1 DNA repair	Rab9 promoter act
COc1ccccc1N(C)S(=O)(=O)c1ccc(C(=O)Nc2ccc(N3CCOCC3)cc2)cc1	-46%	0%	3%	-11%	23µM*	-6%
Nc1ccc(O)c(-c2nc3ccccc3s2)c1	?	3.2µM*	6µM*	?	?	?
O=C(NCCc1ccccc1)C(=O)NCC1CCCN1S(=O)(=O)c1cccs1 (stereo not drawn)	.	-9%	1%	-1%	-15%	-3%
CCN(CC(=O)NCc1cccs1)C(=O)/C=C/c1cc(Br)ccc1OC(F)F	.	0%	0%	1%	?	-1%
O=C(NC1CCCC1)c1ccc2c(c1)N(Cc1c(F)cccc1Cl)C(=O)c1ccccc1S2	-17%	.	-2%	.	.	.
CCCCCCc1cc2cc(C(=O)Nc3ccc(OC)cc3)c(=O)oc2cc1O	-16%[1.84 µM]	-8%	3%	-4%	?	-18%
Nc1ccc2nc3c(=O)n(CCc4ccccc4)c(=O)[nH]c3nc2c1	.	-1%	-14%	-3%	?	17%
O=C(O)[C@@H]1[C@@H](C(=O)O)[C@@]23CCCC2=C2CC[C@@]3(C(=O)O)[C@@]3(C(=O)O)C[C@@]213	-7%[9.22 µM]	.	.	.	.	.
COc1cc2c(cc1OC)C(C)N(C(=O)Cn1ncc3c1-c1cc(C)ccc1OC3)CC2 (stereo not drawn)	-33%	-4%	6%	-12%	18µM*	-6%
CCC(=O)N1CCc2cc(S(=O)(=O)CCC(=O)N3CCN(c4cccc(C)c4)C(C)C3)ccc21 (stereo not drawn)	-31%	.	-3%	.	.	.
CCCn1c(C)cc(C(=O)COC(=O)c2nccnc2N)c1C	10µM*	1.1µM*	3.4µM*	?	?	0.45µM*
Cc1ccc2nc(/C(C#N)=C/c3ccc(-c4cccc([N+](=O)[O-])c4)o3)[nH]c2c1	4%	7%	?	1%	?	-1%
COc1ccc(Cl)cc1NC(=O)c1cc2c(s1)-c1ccccc1OC2	-7%	.	7%	.	.	.
Cc1ccc(-c2nnc(Cc3ccc([N+](=O)[O-])cc3)o2)cc1	.	?	-2%	?	?	2.2µM*
Cc1cc(C(=O)N/N=C/c2ccncc2)c2ccccc2n1	.	0%	2%	-2%	-25%	-4%
CCCN(C(=O)COc1cc(=O)n(CC)c2ccccc12)c1ccc(C(C)C)cc1	-10%	.	-18%	.	.	.
CC(=O)Nc1cc(C)c2nc(NC(C)=O)sc2c1	.	24%	?	?	?	26%
CCc1ccc(S(=O)(=O)c2nnn(-c3cccc(C)c3)c2N)cc1	-28%	.	1%	.	.	.
Cc1nc(N2CCCC2)ncc1C(=O)Nc1ccc(F)cc1F	.	.	-6%	.	.	.
COc1ccccc1C(=O)C1CCCN(C(=O)c2cn3cc(Cl)ccc3n2)C1 (stereo not drawn)	.	-4%	13µM*	3%	?	-3%
COc1ccc(Nc2oc(/C=C/c3cccc(OC)c3)nc2C#N)cc1	6%	.	-16%	.	.	.
Cc1ccc(/C=C/C2=NN(C)C(=O)CC2)cc1	11µM*	3.5µM*	6.7µM*	?	?	0.89µM*
CCc1cccc(-n2c(=O)c3cccnc3n2CC(=O)NCc2ccccc2Cl)c1	.	.	0%	.	.	.
COc1ccc(N2CCN(C(=O)CN3C(=O)CSc4c3c(C)nn4-c3ccccc3)CC2)cc1	.	.	0%	.	.	.
